In the library only some 12% were active in any assay of this set; here they are far more common.
BAZ2B inh – BAZ2B (human) inhibition; 360,000 tested, 4.4% active; AID 504333; Potency, µM (doses to about 114 µM), hits mostly inhibitors; AlphaScreen BAZ2B-H3K14Ac peptide displacement; Q9UIF8; also: nearly all actives have a fitted effect of over 60% in size
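AlphaScreen luminescence quantifies BAZ2B engagement of H3K14Ac peptide; the protein and biotinylated peptide are both at 50 nM final, buffer PBS pH 7.4 with 0.01% Tween-20, all steps at room temperature.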
G9a block – inhibitors of human histone lysine methyltransferase G9a | Potency, µM (titrated, usually from 102 µM), usual class: inhibitors | G9a H3K9 monomethylation, AlphaScreen, 2 h | 350,000 tested, 8.8% active; also: nearly all actives have a fitted effect of over 75% in size
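Chemiluminescent proximity detection of H3K9 monomethylation, read after 10 min bead incubation in the dark. Reaction: 20 nM G9a, 500 nM biotin-H3K9 peptide, 20 uM SAM cofactor, 2 h, room temperature, following 15 min enzyme-compound preincubation.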
Sfp inh – blocks B. subtilis Sfp PPTase activity | Biochemical Sfp PPTase activity, qHTS | Potency, µM, usual class: inhibitors | Q9F4F7 | 310,000 tested, 3.5% active;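 also: the enzyme is Sfp with the accession as filed and its product quenches rhodamine fluorescence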
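Step 1, compound plus 15 nM Sfp-PPTase, 15 min, room temperature. Step 2, add rhodamine-CoA (5 uM) and BHQ-2-YbbR (12.5 uM). Step 3, read 525/598 nm fluorescence at 0 and 30 min.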
JMJD2A Tudor inh – blocks the human JMJD2A Tudor domain; AlphaScreen JMJD2A-Tudor / H3K4me3 peptide binding; Potency, µM (series often up to 114 µM), most hits filed as inhibitors; 390,000 tested, 4.4% active; AID 504339; also: nearly all actives have a fitted effect of over 50% in size
Target sequence (O75164 whole entry, looked up, the tested form may be a part): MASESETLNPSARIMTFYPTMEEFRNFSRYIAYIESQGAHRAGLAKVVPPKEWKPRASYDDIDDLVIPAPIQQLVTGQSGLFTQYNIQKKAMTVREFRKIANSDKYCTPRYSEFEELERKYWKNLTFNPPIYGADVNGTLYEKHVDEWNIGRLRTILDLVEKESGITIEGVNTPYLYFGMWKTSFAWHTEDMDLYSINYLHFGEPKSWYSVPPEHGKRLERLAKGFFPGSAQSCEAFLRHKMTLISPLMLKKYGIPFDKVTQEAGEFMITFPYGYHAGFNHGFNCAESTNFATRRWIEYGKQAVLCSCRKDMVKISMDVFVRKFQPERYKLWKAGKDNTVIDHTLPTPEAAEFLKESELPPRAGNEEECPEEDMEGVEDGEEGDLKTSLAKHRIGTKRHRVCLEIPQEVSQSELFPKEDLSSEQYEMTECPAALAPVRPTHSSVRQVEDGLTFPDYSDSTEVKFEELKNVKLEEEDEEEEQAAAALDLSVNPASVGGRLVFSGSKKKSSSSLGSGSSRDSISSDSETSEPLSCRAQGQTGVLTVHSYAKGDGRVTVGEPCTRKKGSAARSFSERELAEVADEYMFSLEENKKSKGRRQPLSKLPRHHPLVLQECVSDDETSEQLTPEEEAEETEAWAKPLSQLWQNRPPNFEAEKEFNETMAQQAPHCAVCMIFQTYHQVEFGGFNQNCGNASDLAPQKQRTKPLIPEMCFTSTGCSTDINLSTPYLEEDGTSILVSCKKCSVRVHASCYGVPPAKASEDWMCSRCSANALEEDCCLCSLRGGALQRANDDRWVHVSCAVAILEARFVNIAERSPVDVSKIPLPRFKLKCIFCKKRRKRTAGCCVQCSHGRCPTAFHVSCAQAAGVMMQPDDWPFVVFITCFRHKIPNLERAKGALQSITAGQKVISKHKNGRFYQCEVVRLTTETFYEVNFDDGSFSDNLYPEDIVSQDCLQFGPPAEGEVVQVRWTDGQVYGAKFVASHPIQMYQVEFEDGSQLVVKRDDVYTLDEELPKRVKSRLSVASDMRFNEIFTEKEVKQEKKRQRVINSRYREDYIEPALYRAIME
HP1b chromo inh – HP1-beta chromodomain-methylated histone interaction inhibition; 390,000 tested, 0.56% active; Potency, µM (doses to about 114 µM), actives largely listed as inhibitors; AID 540317; P83916; AlphaScreen HP1-beta / biotin-H3K9me3 peptide binding; also: nearly all actives have a fitted effect of over 70% in size
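Compound inhibition of the preformed complex between 50 nM HP1-beta and 50 nM biotinylated H3K9me3 peptide was read by AlphaScreen. Buffer was PBS pH 7.4 with 0.01% Tween-20. Incubations ran 30 min at room temperature, with 10 ug/mL donor/acceptor beads.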
TDP1 inh – blocks human tyrosyl-DNA phosphodiesterase 1; Q9NUW8; AID 485290; recombinant TDP1, AlphaScreen DNA substrate cleavage; Potency, µM (titrated, usually from 130 µM), hits mostly inhibitors; 350,000 tested, 0.28% active; also: nearly all actives have a fitted effect of over 40% in size
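Compounds were preincubated with Tdp1 (1 nM final) for 15 min at room temperature before substrate (15 nM final) started a 5 min reaction; beads (10 ug/ml final) were then added for 10 min before AlphaScreen detection.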
Numbers stand for hits; - = inactive; ? = inconclusive; . = no result shown; ! = a repeat was not active; [ ] = remark or other dose. Calls follow the shape of the dose curve; as a rule, active = well fitted curve in the direction sought with a large enough effect; inconclusive = small, poorly fitted or top-dose-only effect, or another doubt; inactive = no such curve, though single readings can be large; an effect the other way counts as inactive or inconclusive.

SMILES	BAZ2B inh	G9a block	Sfp inh	JMJD2A Tudor inh	HP1b chromo inh	TDP1 inh
O=C1COc2ccc(-c3cc(-c4ccc(Cl)cc4)c4c(n3)-c3ccccc3OC4)cc2N1	-	-	.	-	-	-
Clc1ccc(-c2[nH]ncc2N=Nc2ccccc2)cc1	?	?	-	?	-	.
Cc1cccc(N2CCN(CCCNc3ncnc4onc(-c5ccc(Cl)cc5)c34)CC2C)c1 (stereo not given)	?	?	.	?	-	-
COc1ccc(CCNc2ncnc3nc[nH]c23)cc1	.	.	.	-	-	-
COc1ccc(CNC2c3ccccc3-c3ccccc32)cc1OC	-	?	-	-	-	-
Cc1cc(=O)[nH]c2nnc(SCc3ccc(Cl)c(Cl)c3)n12	-	-	.	-	-	-
Cc1nc2[nH]c(=S)[nH]c2cc1Br	-	3.98µM	-	44.7µM	-	-
O=C(CSc1ncn(-c2ccccc2)n1)Nc1nc2c(s1)CCCC2	45µM	-[12.7 µM]	?	50µM	?	-
CN1CCN(NC(=O)CN2C(=O)/C(=C/c3c(Cl)cccc3Cl)SC2=S)CC1	?	56µM	-	?	-	-
Cc1ccc(NC(=O)CSc2n[nH]c(-c3ccco3)n2)cc1	-	-	-	-	-	-
COc1ccccc1N1CCN(/N=C/c2cccc(Cl)c2)CC1	?	18µM	-	50µM	-	.
CCSc1nnc(NC(=O)CSc2nnc(CNC(=O)c3ccc(OC)cc3)o2)s1	-	-	-	-	-	-
O=C(COc1ccccc1)Nn1cnc2ccccc21	?	20µM	?	-	-	-
C[C@@H](CCc1ccc(O)cc1)NCCc1ccc(O)c(O)c1	.	-[21.5 µM]	56µM!	.	.	-
CCN1CCN(C(c2cccc(OC)c2)c2c(O)cc(C)n(Cc3ccco3)c2=O)CC1 (stereo not given)	-	?	.	-	-	-
Cc1cccc(OCCOC(=O)c2ccc(F)c(S(=O)(=O)N3CCOCC3)c2)c1	-	-[12.7 µM]	.	-	-	-
COc1ccccc1NCCC(=O)OCC(=O)NC1CCCCC1	-	3.5µM	-	-	-	-
CN(C)S(=O)(=O)c1cccc(C(=O)NCC(=O)NC2CCN(Cc3ccccc3)CC2)c1	-	?	-	-	-	-
CC(=O)c1cccc(N=Nc2c(-c3ccccc3)[nH]n(-c3ccccc3)c2=O)c1	5µM	.	?	?	14µM	-
CSc1nnc(N2C(=O)C(O)=C(C(=O)c3ccco3)C2c2cccc(Cl)c2)s1 (stereo not given)	79µM	.	6.3µM	?	-	-
COc1cnc(-c2ccccn2)nc1NC(C)C	3.2µM	56µM	7.1µM	22µM	-	-
O=C1NC(=O)C2(COC(c3cccc([N+](=O)[O-])c3)OC2)S1 (stereo not given)	.	-	-	-	-	-
N#CC1=C(S)N(c2ccccc2)C(c2ccc(-c3cccc(Cl)c3)o2)NC1=O (stereo not given)	?	?	28µM	?	-	-
CN(C)CCn1c(=O)n(Cc2ccccc2)c(=O)c2c3c(sc21)CCCCC3	?	50µM	-	40µM	?	.
O=C(Nc1ccccc1)Nc1nnc(/C=C/c2ccccc2Cl)s1	-	-	-	-	-	-
SMILES	BAZ2B inh	G9a block	Sfp inh	JMJD2A Tudor inh	HP1b chromo inh	TDP1 inh
C/C(=N\NC(=O)CC#N)c1cc2ccccc2oc1=O	-	-	?	-	-	-
Cc1cccc(C)c1OC[C@H](C)N	.	-[21.5 µM]	-	.	.	-[21 µM]
O=[N+]([O-])c1ccccc1S(=O)(=O)N1CCN(Cc2cc3c(cc2O)OCO3)CC1	.	2.51µM	-	?	-	-
OCCN1CCN(CC/C=C2/c3ccccc3Sc3ccc(C(F)(F)F)cc32)CC1	?	11.2µM!	?	?	-	-
COc1ccc(OCC(=O)OC2CCN(C)CC2)cc1	?	?	-	-	-	-
Cc1cc(C)c2sc(N(Cc3cccnc3)C(=O)CCS(=O)(=O)c3ccccc3)nc2c1	-	-	.	-	-	-
COc1ccc(OCC(=O)NNC(=O)c2cc3ccccc3o2)cc1	-	-	-	-	-	-
CN(CC(=O)O)Cc1nc2ccccc2[nH]1	20µM	1.3µM	89µM	-	-	-
COc1ccc(C(=O)Nc2ccccc2C(=O)NC(C)C)cc1OC	-	-	-	50µM	-	-
CCCCNC(=S)NCC(c1ccccc1)c1c[nH]c2ccccc12 (stereo not given)	?	-	-	?	-	.
COc1ccccc1NC(=O)CCN1C(=O)/C(=C/c2cc(OC)c(OC)c(OC)c2)SC1=S	-	-[0.501 µM]	45µM	-	-	.
COC(=O)c1ccc2c(=O)n(CCN3CCOCC3)c(SCC(=O)Nc3ccccc3Cl)nc2c1	-	-	-	-	-	-
Cn1c(-c2ccc(Cl)cc2)cnc1N	-	-[12.7 µM]	-	-	-	-
COC(=O)CCCN1C(=O)c2cccc3cccc(c23)C1=O	45µM	-	-	-	-	-
Cc1cccc(-n2c(C)cc(/C=C3\C(=N)N4N=C(CC(C)C)SC4=NC3=O)c2C)c1	-	-	-	-	-	-
O=S(=O)(O)c1nc2ccccc2n1Cc1cccc2ccccc12	-	-[12.7 µM]	-	.	.	-
CCCn1c(N)c(N(CCOC)C(=O)c2cc(-c3ccco3)nc3ccccc23)c(=O)[nH]c1=O	?	39.8µM	44.7µM	?	-	-
O=C(Nc1ccc(F)cc1)Nc1ccc(N2CCCC2)c(S(=O)(=O)Nc2ccccc2Cl)c1	-	?	-	-	-	-
Cc1ccc(S(=O)(=O)Nc2cc(C(F)(F)F)ccc2N2CCOCC2)c(C)c1	-	50µM	-	-	-	-
COc1ccc(N2CCN(CC(O)COc3ccccc3[N+](=O)[O-])CC2)cc1 (stereo not given)	?	?	-	28µM	?	-
CCCc1cc(=O)oc2c(CN3CCCC3)c(O)c(Cl)cc12	-	-	-	-	-	-
COc1cn(-c2ccccc2)nc1C(=O)Nc1ccccc1	-	50.1µM	-	-	-	-
Cc1ccc(S(=O)(=O)N2CCc3cc(C(=O)Nc4ccc(C)c(C)c4)ccc32)cc1	-	-	.	-	-	-
Cc1cc(=O)n2[nH]c(N)c(N=Nc3ccccc3)c2n1	-	-	-	-	-	-
COc1ccc(CN2C(=O)c3cccnc3C2Nc2ccc(C)cc2)cc1 (stereo not given)	?	-	-	-	-	-
NC(=S)NNC(=S)Nc1ccccc1	-	10µM	10µM	-	?	-

Compound activity deposited in PubChem BioAssay by National Center for Advancing Translational Sciences (NCATS).
